Data from PubChem BioAssay AID1628 (Sanford-Burnham Center for Chemical Genomics, 2009).
Hit rate of the full screen: of about 190,000 compounds, about 930 (0.49%) were called active. The list shows a part of the results. Entries with a potency or affinity are not part of this list. Values without a mark were called inactive.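 How the source made its calls: active means z-score of insulin promoter reporter brightness in nuclei below -3 at 5 µM, with at least 500 cells counted; inconclusive means wells with under 500 cells, flagged as toxic or sparse; inactive means the rest.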

Assay: insulin promoter down-regulators in MIN6 cells, imaging, high-content screening, mouse beta cells (AID 1628)
Conditions: MIN6 insulin promoter GFP reporter, at 5 µM, stronger effect = lower value

Row | Compound | z-score
1 | CCN(CC)c1ccc2cc(C#N)c(=O)oc2c1 | 4.24
2 | COc1ccc(-c2csc(N(CCCN(C)C)C(=O)c3cccs3)n2)cc1 | -4.21 (active)
3 | COc1ccc(-c2c[n+](CC(=O)N3c4ccccc4Sc4ccccc43)c3n2CCC3)cc1 | -3.33 (active)
4 | Cc1ccccc1C(=O)NC1CCN(C(=O)N2CCOCC2)CC1 | 1.27
5 | O=c1cc(O)c2c(=O)n(-c3ccccc3)c3c(c2o1)CCCCCC3 | -4.17 (active)
6 | CCc1ccc(NC(=S)Nc2ccc3cn[nH]c3c2)cc1 | -5.26 (active)
7 | CC(C)(C)c1cc(CCC(=O)NNC(=S)NC(=O)c2ccccc2)cc(C(C)(C)C)c1O | -4.33 (active)
8 | Cc1cccc(Cn2c(NCCO)nc3c2c(=O)n(C)c(=O)n3C)c1 | -9.37 (active)
9 | Cc1sc2nc(-c3cccs3)nc(N3CCCN(C)CC3)c2c1C | -3.73 (active)
10 | CCOc1ccccc1C(=O)NCC(=O)O | 0.62
11 | NC(=O)c1sc2nccc(Nc3ccccc3)c2c1N | -3.42 (active)
12 | Cc1nc2c(ccc3nc(NC(=O)C4CC4)sc32)s1 | 2
13 | Cc1ccc(-n2c3c(c(=O)[nH]c2=O)C(C(F)(F)F)(C(F)(F)F)NC(=O)N3)cc1 | 3.01
14 | COc1ccc(NC(=O)C/C(C)=N/NC(=O)C(=O)Nc2cccc(Cl)c2C)c(OC)c1 | 0.92
15 | Cc1ccccc1OCc1n(CC(=O)OC2CC(C)CCC2C(C)C)c2ccccc2[n+]1C (configuration not stated) | -5.14 (active)
16 | CCn1c(SCC(=O)c2c[nH]c3ccccc23)nc2cc(S(=O)(=O)N3CCOCC3)ccc21 | 3.09
17 | C=CCNC(=O)c1c2c(nc3ccccc13)-c1ccccc1CC2 | 4.54
18 | CS(=O)(=O)N(CCc1ccccc1)CC(=O)N1CCN(Cc2ccccc2)CC1 | 0.33
19 | Cc1ccc(C2C3CN(C(C)C)CC=C3C(C#N)=C(N)C2(C#N)C#N)cc1 (configuration not stated) | 10.3
20 | Cc1ccc(CNc2ccc3c(c2)OCO3)c(C)c1 | 3.69
21 | CC(=O)c1cc(NC(=O)c2ccc(Cl)cc2)c(=O)oc1/C=C/N(C)C | 3.13
22 | Cc1ccc(-c2cc(N)n(-c3ccccc3)n2)cc1 | 5.28
23 | CCOc1ccc(NC(=O)C2CCC(C)(C(=O)O)C2(C)C)cc1 (configuration not stated) | 3.64
24 | COC(=O)c1ccc(OCCn2cnc3ccccc3c2=O)cc1 | 0.57

Row | Compound | z-score
25 | Cc1ccc(Nc2nc3c([nH]2)c(=O)n(C)c(=O)n3C)cc1 | 3.32
26 | CC(=O)OCCCN1C(=O)c2ccc(Br)cc2C1=O | 1.19
27 | c1ccc2c(c1)[nH]c1c(NCC3CCCO3)ncnc12 (configuration not stated) | -3.45 (active)
28 | O=C(NN=C1CCN(Cc2ccccc2)CC1)c1cc(Br)ccc1O | 1.47
29 | Cc1ccc(-c2ccc(/C=C(\C#N)C(=O)Nc3cc(C)nn3-c3ccccc3)o2)cc1 | 3.08
30 | N#C/C(=C/c1ccc(-c2cc(C(=O)O)cc(C(=O)O)c2)o1)c1nc2ccccc2s1 | 3.02
31 | COc1ccc(/C=C2\C(=O)NC(=S)N2C(=O)c2ccc(F)cc2)cc1 | 4.23
32 | CN(C)C(=O)CN(c1ccc2c(c1)OCO2)S(C)(=O)=O | 3.6
33 | CCCCCCc1cc2cc(-c3nnc(-c4ccccc4OC)o3)c(=O)oc2cc1O | 8.91
34 | N#C/C(=C/c1ccc(N2CCCCC2)o1)C(=O)Nc1ccc2ccccc2c1 | 12.9
35 | CCCNC(=O)N1CCC(C(=O)c2ccc(Cl)cc2)CC1 | 3.79
36 | CCOC(=O)c1ccc2[nH]c3ccccc3c2c1 | -0.27
37 | COc1ccc(NC(=O)C(=O)NCc2ccncc2)c(OC)c1 | -4.99 (active)
38 | CCC(C)(C(=O)NC1CCCC1)N(C(=O)CNC(C)=O)c1ccccc1 (configuration not stated) | 3.46
39 | Cc1cccc2sc(NNC(=O)c3ccc4c(c3)OCCO4)nc12 | 3.4
40 | Cc1nc([N+](=O)[O-])c(N2CCN(Cc3ccccc3)CC2)n1Cc1ccccc1 | -3.12 (active)
41 | Cc1cc(C(=O)NCC(=O)OCC(=O)N2CCCCCC2)ccc1[N+](=O)[O-] | -3.78 (active)
42 | COc1ccc(C)cc1NC(=O)COC(C)=O | 3.48
43 | COc1ccccc1C(=O)NC(=Nc1nc2ccccc2o1)NC(=O)c1ccccc1OC | -6.44 (active)
44 | Nc1ncnc2c1ncn2CCOc1ccccc1 | -4.5 (active)
45 | CN(C)S(=O)(=O)c1cc(C(=O)NCC2CCCO2)c(Cl)cc1Cl (configuration not stated) | -4.71 (active)
46 | CC(C)COC(=O)c1nnsc1NC(=O)Nc1ccccc1 | -3.85 (active)
47 | COc1cc(C(c2sc3nc(C)nn3c2O)N2CC(C)CC(C)C2)cc(OC)c1OC (configuration not stated) | 0.98
